Assay results from PubChem BioAssay (NCI).
The panel holds about 83,000 compounds, 20% with a hit somewhere; the sample as a whole holds those more often.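 Activity criterion: percent growth below 10, measured after cells in 96-well plates were exposed to a single compound concentration for 48 hours.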 Calls of active or inactive are those of the source.

Legend:
Assay in all cases: NCI-60 one-dose screen, 48 h (100 = growth as untreated, 0 = no growth, -100 = all killed)
Details in all cases: 10 µM unless noted
SK-MEL-2 melanoma = test system: SK-MEL-2 melanoma
EKVX NSCLC = test system: EKVX NSCLC
SN12C renal = test system: SN12C renal
UO-31 renal = test system: UO-31 renal
TK-10 renal = test system: TK-10 renal
ACHN renal = test system: ACHN renal
CAKI-1 renal = test system: CAKI-1 renal
A498 renal = test system: A498 renal
CCRF-CEM leukemia = test system: CCRF-CEM leukemia
MOLT-4 leukemia = test system: MOLT-4 leukemia

Measured: growth

COc1ccc(-c2[nH]c(=S)n(C(CC3(C)NCC(=O)N3n3c(-c4ccccc4)cc(C)nc3=S)c3ccc(OC)cc3)c(=O)c2Br)cc1 (centres undefined)
active: A498 renal -10.4%
inactive: SK-MEL-2 melanoma 73.5% | EKVX NSCLC 60.5% | SN12C renal 65.5% | UO-31 renal 38.6% | TK-10 renal 63.5% | ACHN renal 67.5% | CAKI-1 renal 31.4% | CCRF-CEM leukemia 57.5% | MOLT-4 leukemia 54.6%

C(=N\Nc1ncc(-c2cc3cc4c(cc3o2)OCO4)s1)/c1ccco1
active: UO-31 renal -43.4% | CAKI-1 renal 9.09% | MOLT-4 leukemia 9.91%
inactive: SK-MEL-2 melanoma 90.8% | EKVX NSCLC 59.3% | SN12C renal 38.9% | TK-10 renal 50.7% | ACHN renal 11.1% | A498 renal 71.1% | CCRF-CEM leukemia 17.5%

Cc1cc(=O)oc2c1ccc1oc(C#N)c(C)c12
active: CCRF-CEM leukemia 6.77%
inactive: SK-MEL-2 melanoma 115% | EKVX NSCLC 93.7% | SN12C renal 101% | UO-31 renal 94.7% | TK-10 renal 89.2% | ACHN renal 103% | CAKI-1 renal 106% | A498 renal 75.1% | MOLT-4 leukemia 102%

COc1cc(C2CC(=O)Nc3c2c(C)nn3-c2nc3ccccc3[nH]2)c(OC)c(OC)c1OC (centres undefined)
inactive: SK-MEL-2 melanoma 50% | EKVX NSCLC 86.4% | SN12C renal 73.9% | UO-31 renal 62.3% | TK-10 renal 12.5% | ACHN renal 86.6% | CAKI-1 renal 43.6% | CCRF-CEM leukemia 39.6% | MOLT-4 leukemia 20.3%
active: A498 renal -9.27%

COc1cc(/C=C2\C(=O)ON=C2C)cc(OC)c1OC
inactive: SK-MEL-2 melanoma 113% | EKVX NSCLC 97.8% | SN12C renal 98.3% | UO-31 renal 80.3% | TK-10 renal 104% | ACHN renal 96.9% | CAKI-1 renal 91.5% | A498 renal 65% | CCRF-CEM leukemia 92.8% | MOLT-4 leukemia 102%

CC1=C([Se]CC(OC(=O)CC[Se]c2ccccc2)C(=O)NCCCCCC(=O)OCc2ccccc2)C(=O)c2ccccc2C1=O (centres undefined)
active: CCRF-CEM leukemia 9.75%
inactive: SK-MEL-2 melanoma 47.8% | EKVX NSCLC 27.1% | SN12C renal 13.4% | UO-31 renal 15.4% | TK-10 renal 40.9% | ACHN renal 23.8% | CAKI-1 renal 32.2% | A498 renal 71.9% | MOLT-4 leukemia 17.1%

N#Cc1nc(C#N)c(Sc2ccccc2)c(Sc2ccccc2)c1Sc1ccccc1
inactive: CAKI-1 renal 17.7%
active: SK-MEL-2 melanoma -64.1% | EKVX NSCLC 8.11% | SN12C renal 0.446% | UO-31 renal -72.1% | TK-10 renal -36.8% | ACHN renal -78% | A498 renal -14.1% | CCRF-CEM leukemia -7.95% | MOLT-4 leukemia -19.2%

C=CCNc1nc(NN2C(=O)c3cccc4cccc(c34)C2=O)nc(-n2cnc3ccccc32)n1
inactive: SK-MEL-2 melanoma 98.9% | EKVX NSCLC 62.8% | SN12C renal 60.4% | UO-31 renal 14.3% | TK-10 renal 102% | ACHN renal 64.8% | CAKI-1 renal 51.5% | A498 renal 32.4% | CCRF-CEM leukemia 83.8% | MOLT-4 leukemia 56%

COC(=O)/C=C1\S/C(=N\NS(=O)(=O)c2ccc(C)cc2)N(c2ccccc2)C1=O
inactive: SK-MEL-2 melanoma 107% | EKVX NSCLC 100% | SN12C renal 98.6% | UO-31 renal 90.8% | TK-10 renal 109% | ACHN renal 104% | CAKI-1 renal 96.6% | A498 renal 80.6% | CCRF-CEM leukemia 101% | MOLT-4 leukemia 93.9%

OC(c1cccc(-n2ccc(C(F)(F)F)n2)c1)c1cnccc1NC1CCCCCC1 (centres undefined)
inactive: SK-MEL-2 melanoma 27.1% | EKVX NSCLC 72.6% | SN12C renal 47.8% | UO-31 renal 41.5% | TK-10 renal 86.7% | CAKI-1 renal 66.5% | A498 renal 60.4%
active: ACHN renal -32.2% | CCRF-CEM leukemia 8.54% | MOLT-4 leukemia -14.2%

COCN1CCC2N(COC)CCC3N(COC)CCC1N23 (centres undefined)
inactive: SK-MEL-2 melanoma 107% | EKVX NSCLC 108% | SN12C renal 89.6% | UO-31 renal 107% | TK-10 renal 113% | ACHN renal 108% | CAKI-1 renal 102% | A498 renal 113% | CCRF-CEM leukemia 104% | MOLT-4 leukemia 111%

CCN(CC)c1ccc2nc3c4ccccc4c(=NC(=O)c4ccccc4-c4c5ccc(N(CC)CC)cc5[o+]c5cc(N(CC)CC)ccc45)cc-3oc2c1
inactive: SK-MEL-2 melanoma 41.7% | EKVX NSCLC 54.6% | SN12C renal 64% | UO-31 renal 32.6% | TK-10 renal 74.6% | ACHN renal 73.6% | CAKI-1 renal 55.2% | A498 renal 86.9% | CCRF-CEM leukemia 24.4%
active: MOLT-4 leukemia -23.9%

c1csc(-c2c3ccc(=[N+]4CCCCC4)cc-3oc3cc(N4CCCCC4)ccc23)c1
active: SK-MEL-2 melanoma -68.5% | EKVX NSCLC -51.8% | SN12C renal -65.1% | UO-31 renal -82.3% | TK-10 renal -92.5% | ACHN renal -94.4% | CAKI-1 renal -70.3% | A498 renal -96.4% | CCRF-CEM leukemia -19.7% | MOLT-4 leukemia -28.7%

COc1ccc(-c2nc3ccc4[nH]ncc4c3c3c2CCCC3)cc1B(O)O
active: CAKI-1 renal -1.55% | A498 renal 8.27%
inactive: SK-MEL-2 melanoma 56.1% | EKVX NSCLC 17.7% | SN12C renal 52% | UO-31 renal 33.7% | TK-10 renal 49.5% | ACHN renal 20.9% | CCRF-CEM leukemia 46.8% | MOLT-4 leukemia 48.8%

COc1ccc2c(c1)O/C(=C\c1cccc(OCC(=O)Nc3nc(C)c(C)s3)c1)C2=O
inactive: SK-MEL-2 melanoma 89.3% | SN12C renal 33.8% | TK-10 renal 111% | ACHN renal 98.7% | A498 renal 114% | MOLT-4 leukemia 19.2%
active: EKVX NSCLC -13.4% | UO-31 renal -74.9% | CAKI-1 renal -82.7% | CCRF-CEM leukemia -66.8%

Cc1ccc2nc(C)c(-c3nnc(SCc4ccc(C#N)cc4)o3)n2c1
inactive: SK-MEL-2 melanoma 101% | EKVX NSCLC 83.8% | SN12C renal 92.9% | UO-31 renal 67% | TK-10 renal 120% | ACHN renal 88.4% | CAKI-1 renal 85.3% | A498 renal 72% | CCRF-CEM leukemia 117% | MOLT-4 leukemia 101%

NC(N)=Nc1nc2ccccc2n2c1nc1ccccc12
active: MOLT-4 leukemia 7.99%
inactive: SK-MEL-2 melanoma 70.3% | EKVX NSCLC 36.3% | SN12C renal 28.3% | UO-31 renal 34.3% | TK-10 renal 46.2% | ACHN renal 11.7% | CAKI-1 renal 23.2% | A498 renal 52.5% | CCRF-CEM leukemia 25.7%

O=C(CSc1nnc(-c2ccc(NC(=O)c3cccnc3)cc2)o1)N[C@@H](Cc1ccc(O)cc1)C(=O)O
inactive: SK-MEL-2 melanoma 99.8% | EKVX NSCLC 110% | SN12C renal 94.4% | UO-31 renal 85.1% | TK-10 renal 106% | ACHN renal 98.6% | CAKI-1 renal 92.4% | A498 renal 117% | CCRF-CEM leukemia 96.6% | MOLT-4 leukemia 99.8%

O=C1Nc2ccccc2/C1=C/c1cn(C(=O)c2c(Cl)cccc2Cl)c2ccccc12
inactive: SK-MEL-2 melanoma 39.9% | EKVX NSCLC 81.5% | SN12C renal 56.1% | UO-31 renal 50.7% | TK-10 renal 90.7% | ACHN renal 43.6% | CAKI-1 renal 18.7% | A498 renal 52.5% | CCRF-CEM leukemia 70.5% | MOLT-4 leukemia 43.9%

COc1ccc(Nc2nnc(SCc3ccccc3F)s2)cc1
inactive: SK-MEL-2 melanoma 82.9% | EKVX NSCLC 94.9% | SN12C renal 107% | UO-31 renal 78.6% | TK-10 renal 123% | ACHN renal 106% | CAKI-1 renal 103% | A498 renal 91.4% | CCRF-CEM leukemia 76.4% | MOLT-4 leukemia 94.8%

CC1=C([Se]CC(OC(=O)[C@@H](CO)NC(=O)OC(C)(C)C)C(=O)NC(C)(C)C)C(=O)c2ccccc2C1=O (some centres undefined)
active: SK-MEL-2 melanoma -79.1% | EKVX NSCLC -56% | SN12C renal -100% | UO-31 renal -100% | TK-10 renal -100% | ACHN renal -100% | CAKI-1 renal -73.2% | A498 renal 7.64% | CCRF-CEM leukemia -29% | MOLT-4 leukemia -31.6%

COc1ccc(-c2nc(SCCC(C)C)nc(N/N=C\c3cccc(Cl)c3)c2C#N)cc1
inactive: SK-MEL-2 melanoma 98.3% | EKVX NSCLC 77.3% | SN12C renal 41.9% | UO-31 renal 48.9% | TK-10 renal 47.1% | ACHN renal 17.9% | CAKI-1 renal 61% | A498 renal 42.5% | CCRF-CEM leukemia 50% | MOLT-4 leukemia 74.7%

CNc1ccc(NC)c2c1C(=O)c1ccccc1C2=O
inactive: SK-MEL-2 melanoma 97.7% | EKVX NSCLC 94.6% | SN12C renal 80.3% | UO-31 renal 77.7% | TK-10 renal 84.9% | ACHN renal 77.7% | CAKI-1 renal 76.4% | A498 renal 94.4% | CCRF-CEM leukemia 84.3% | MOLT-4 leukemia 92.1%

Cc1ccc(C(=NN=C(N)N)c2ccc(C)cc2)cc1
active: SK-MEL-2 melanoma -4.66% | MOLT-4 leukemia 5.74%
inactive: EKVX NSCLC 52.4% | SN12C renal 22.6% | UO-31 renal 21% | TK-10 renal 12.9% | ACHN renal 23.8% | CAKI-1 renal 27.1% | A498 renal 17.1% | CCRF-CEM leukemia 14.7%

COc1cc2nc(Cl)nc(Nc3ccc(S(=O)(=O)Nc4nccs4)cc3)c2cc1OC
inactive: SK-MEL-2 melanoma 102% | EKVX NSCLC 93.9% | SN12C renal 95.7% | UO-31 renal 85.4% | TK-10 renal 119% | ACHN renal 88.2% | CAKI-1 renal 88.2% | A498 renal 136% | MOLT-4 leukemia 99.3%
